Compounds with a hit are over-represented: about 2.9% of the library has one in this group of screens.
POLB inh: qHTS Assay for Inhibitors of DNA Polymerase Beta | Pol beta primer extension/strand displacement, fluorescence kinetic | Potency, µM (highest dose often 114 µM), without a hit: top-dose activity change, negative = inhibition, actives largely listed as inhibitors | 1.3% of 340,000 active | AID 485314, 2010; also: potency is read from the fitted curve at half-maximal effect; % is scaled to controls: 0 for no effect and ±100 for the full control effect
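Reaction started by 50 nM substrate onto compound-treated Pol beta (10 nM, 15 min preincubation, room temperature); plates read at 0 min and 10 min. Normalized concentration-effect data fitted by four-parameter Hill equation.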
PI5P4Ka inh: qHTS for Inhibitors of phosphatidylinositol 5-phosphate 4-kinase (PI5P4K). 1.2% of 330,000 active. PI5P4Kalpha enzyme, ADP-Glo luminescence, 60 min; hits give low values. max response, %; active = max response of -50% or lower; inconclusive = between -30% and -50%; inactive = -30% or higher; also: value at the top dose of about 77 µM; % is scaled to controls: 0 for no effect and ±100 for the full control effect
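Luminescence from ADP-Glo served as readout of PI5P4Kalpha activity in a qHTS format. Reaction: enzyme, substrate, compound, ATP at 5 microM final, 60 min at RT.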
POLI inh: qHTS for Inhibitors of Polymerase Iota | Pol iota fluorescent replication assay, 10 min | 1% of 390,000 active | DNA polymerase iota (Homo sapiens), Q9UNA4 | Potency, µM (titrated, usually from 115 µM), for inactives: at the highest dose activity, negative = inhibition, actives largely listed as inhibitors; also: potency is read from the fitted curve at half-maximal effect
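Fluorescent replication assay read twice, at 0 min and 10 min after adding 50 nM (final) substrate. Enzyme (10 nM) and compounds were first incubated 15 min at room temperature; enzyme-free buffer wells were negative controls.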
Pol kappa inh: qHTS for Inhibitors of Polymerase Kappa; DNA polymerase kappa (Homo sapiens), Q9UBT6; purified Pol kappa, fluorescent DNA synthesis assay, 10 min; Potency, µM (series often up to 107 µM), for inactives: top-dose activity, negative = inhibition, hits mostly inhibitors; 0.53% of 400,000 active; AID 588579, 2011; also: potency is read from the fitted curve at half-maximal effect; % is scaled to controls: 0 for no effect and ±100 for the full control effect
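50 nM final substrate added after 15 min RT preincubation of 10 nM Pol kappa with compound; fluorescence read at 0 and 10 min.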
Pol eta inh: qHTS for Inhibitors of Polymerase Eta | recombinant Pol eta, fluorescent DNA replication assay | Potency, µM (titrated, usually from 114 µM), without a hit: top-dose activity change, negative = inhibition, hits mostly inhibitors | 1.2% of 390,000 active | DNA polymerase eta (Homo sapiens), Q9Y253; also: potency is read from the fitted curve at half-maximal effect; % is scaled to controls: 0 for no effect and ±100 for the full control effect
Target sequence (Q9Y253 whole entry, looked up): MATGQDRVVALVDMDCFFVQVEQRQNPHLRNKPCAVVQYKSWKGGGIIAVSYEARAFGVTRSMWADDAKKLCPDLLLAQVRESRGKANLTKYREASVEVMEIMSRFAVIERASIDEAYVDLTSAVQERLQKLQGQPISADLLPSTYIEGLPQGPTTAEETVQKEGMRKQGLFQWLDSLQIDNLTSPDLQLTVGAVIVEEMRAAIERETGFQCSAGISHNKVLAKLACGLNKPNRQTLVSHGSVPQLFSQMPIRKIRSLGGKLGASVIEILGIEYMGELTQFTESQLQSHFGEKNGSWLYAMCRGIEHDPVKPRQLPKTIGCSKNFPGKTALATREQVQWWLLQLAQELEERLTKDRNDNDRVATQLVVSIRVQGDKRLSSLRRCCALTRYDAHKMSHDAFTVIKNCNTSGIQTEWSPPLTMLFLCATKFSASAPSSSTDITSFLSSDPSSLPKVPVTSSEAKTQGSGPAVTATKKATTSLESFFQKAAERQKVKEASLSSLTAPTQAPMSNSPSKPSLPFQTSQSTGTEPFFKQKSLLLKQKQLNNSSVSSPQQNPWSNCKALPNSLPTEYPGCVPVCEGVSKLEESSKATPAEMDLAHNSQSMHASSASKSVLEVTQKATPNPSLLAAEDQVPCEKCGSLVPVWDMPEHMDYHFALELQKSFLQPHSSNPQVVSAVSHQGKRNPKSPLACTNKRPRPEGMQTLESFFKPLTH
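Pol eta at 10 nM preincubated with compounds 15 min at room temperature; reaction started with fluorescent substrate (50 nM final) and read kinetically at 0 and 10 min.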
ALOX12 inh: Primary qHTS assay for inhibitors of human arachidonate 12S-lipoxygenase (ALOX12): Round 2; purified 12hLO, xylenol orange hydroperoxide absorbance; Potency, µM (highest dose often 108 µM), for inactives: at the highest dose activity change, negative = inhibition, most hits filed as inhibitors; 1.1% of 580,000 active; AID 1671190, 2021; also: potency is read from the fitted curve at half-maximal effect; % is scaled to controls: 0 for no effect and ±100 for the full control effect
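Hydroperoxide product was detected by ferrous iron/xylenol orange as the 573 to 405 nm absorbance ratio. Arachidonic acid at 40 uM (final) was turned over for 30 min at room temperature by 150 nM human 12hLO, pH 7.0 Hepes buffer, after 15 min compound preincubation.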
An asterisk follows results filed as active; ? = inconclusive; . = no result shown; ! = repeats disagree; [ ] = remark or other dose. Unless noted, calls follow the shape of the dose curve; as a rule, active = well fitted inhibition curve with a large enough effect; inconclusive = small, poorly fitted or top-dose-only effect, or another doubt; inactive = no such curve, though single readings can be large or run the other way.

SMILES	POLB inh	PI5P4Ka inh	POLI inh	Pol kappa inh	Pol eta inh	ALOX12 inh
COc1ccc(OC)c(S(=O)(=O)NC[C@H]2C[C@@H]3CCN2C[C@@H]3c2cc(-c3ccccc3OC)nn2C)c1	.	.	.	.	.	15%
CCN(CC)c1ccc(C=C2C(=O)NC(=S)NC2=O)cc1	2%	-62*	13%	7%	-7%	?
O=C(O)c1cccc(C(=O)N2C[C@@H]3C[C@H](C2)c2ccc(NC(=O)C4CC4)c(=O)n2C3)c1	.	.	.	.	.	0%[176 µM]
O=[N+]([O-])c1ccc(N(CCO)CCO)c2c1no[n+]2[O-]	.	?	.	.	28µM*	-7%
O=C1CC(N2CCC(n3c(=O)[nH]c4ccccc43)CC2)C(=O)N1c1ccc(F)cc1 (stereo not drawn)	?	-5	15%	-9%	-15%	?
O=C1C=CC(=O)C(Cl)=C1	.	.	.	16µM*	.	.
C=C[C@H]1CN2CC[C@H]1C[C@@H]2CNS(=O)(=O)c1cccc(F)c1	.	.	.	.	.	37%[176 µM]
c1nc(CN2CCNCC2)cs1	.	.	.	.	.	4%
CN(C)C(=O)[C@H]1CN2CCC1C[C@@H]2Cn1cc(CCO)nn1 (stereo partly drawn)	.	.	.	.	.	3%[176 µM]
COc1ccc(P2(=O)Nc3ccccc3N2)cc1	40µM*	-6	91%	-32%	-9%	-20%
O=C1NC(=O)N(c2ccccc2F)C(=O)/C1=C/c1ccc(Oc2ccc([N+](=O)[O-])cn2)cc1	-3%	-52*	-17%	-33%	-13%	?
CCOc1cc(C=C2C(=O)NC(=O)NC2=O)ccc1OS(=O)(=O)c1ccccc1	8%	-63*	-63%	-27%	-8%	.
CCOc1ccc(N2C(=O)NC(=O)/C(=C\c3ccc(N4CCCCC4)o3)C2=O)cc1	4%[57.1 µM]	3	31%	-5%	-21%	-14%
O=C(O)c1cc(S(=O)(=O)Nc2ccccc2C(=O)O)ccc1O	?	-54*	-15%	-12%	-17%	200%
COC[C@H]1OC(=O)c2coc3c2[C@@]1(C)C1=C(C3=O)[C@@H]2CCC(=O)[C@@]2(C)C[C@H]1OC(C)=O	.	?	89µM*	-26%	-8%	-13%
CSc1ncc(/C=C2/C(=O)NC(=O)N(c3ccc(C(C)C)cc3)C2=O)cn1	-14%	?	4%	-1%	-6%	?
CC1(C)C(C(=O)N2CCC3(CC2)Nc2ccccc2NC3=O)C1(C)C	.	.	.	.	.	7%
O=C1NC(=O)N(Cc2ccccc2Cl)C(=O)/C1=C/c1cccs1	7%	?	?	-21%	?	?
O=C(N/N=C/c1c(O)n(CCC2=CCCCC2)c(=O)[nH]c1=O)c1ccccc1	0%	-60*	2%	-7%	-12%	?
CC(C)CN(CC(C)C)c1ccc(C=C2C(=O)NC(=S)NC2=O)cc1[N+](=O)[O-]	50µM*	-101*	18µM*	?	25µM*	?
CC1(C)OC(c2ccccc2)=C/C(=C/C=C2C(=O)NC(=O)NC2=O)O1	14µM*	-23	?	-32%	?	-2%
CCN1CCN(Cc2cc(Br)ccc2O)CC1	5%	-3	17%	-6%	-11%	14%
ClCCN(CCCl)c1ccc(/C=C/c2sc3ccccc3[n+]2CCCCI)cc1	.	.	89µM*	28µM*	.	.
O=C1NC(=O)N(Cc2ccc(F)cc2)C(=O)/C1=C/c1cccs1	89µM*	-56*	?	-13%	?	35%
O=C(Cc1c(F)cccc1Cl)N1[C@H]2CC[C@@H]1c1cnc(-c3ccccc3)nc1C2	.	.	.	.	.	33%
SMILES	POLB inh	PI5P4Ka inh	POLI inh	Pol kappa inh	Pol eta inh	ALOX12 inh
Cc1cc(/C=C2\C(=O)NC(=O)N(c3ccc(F)cc3)C2=O)c(C)n1-c1ccc(C(=O)O)cc1	15%	?	?	-18%	?	?
Cc1ccccc1-n1c(C)cc(/C=C2/C(=O)NC(=O)N(Cc3ccco3)C2=O)c1C	-9%	-30	?	?	?	?
Cc1ccc(/C=C2\C(=O)NC(=O)N(Cc3ccccc3Cl)C2=O)o1	?	?	25µM*	?	79µM*	32µM*
COc1ccc(N2CC3CCC(C2)N3CC(F)(F)F)cn1	.	.	.	.	.	0%[6.33 µM]
CC(C)C[C@H]1C(=O)N2CCC[C@H]2[C@]2(O)O[C@](NC(=O)[C@@H]3C=C4c5cccc6[nH]cc(c56)C[C@H]4N(C)C3)(C(C)C)C(=O)N12	.	?	11µM*	-25%	-5%	.
CCCCN1C(=O)NC(=O)/C(=C/c2cnc(SC)nc2)C1=O	-2%	-85*	-4%	-9%	2%	73%
Cc1ccccc1S(=O)(=O)N1[C@H]2CC[C@@H]1c1cnc(-c3ccccc3)nc1C2	.	.	.	.	.	1%
CC(C)(C)c1ccc(O)c(N=Cc2c(O)ccc3ccccc23)c1	?	-3	?	1%	-21%	7.9µM*
Cc1ccccc1CN1CCN(Cc2cccc(F)c2)CC1	.	.	.	.	.	0.11µM*
O=c1[nH]c(=S)n(Cc2ccco2)c(O)c1C=NCc1cccs1	13µM*	-69*	22µM*	50µM*	22µM*	-2%[57.4 µM]
O=C(NCc1ccccc1)[C@H]1CN2CCC1C[C@@H]2Cn1cc(CSc2ccccc2)nn1 (stereo partly drawn)	.	.	.	.	.	4%
COC(=O)C1=C(C)N(Cc2ccco2)C(=O)/C1=C\c1ccc(N(C)C)cc1	30%	2	15%	?	-15%	-10%
COc1ccc(CCn2c(NN=C3CCCCC3)nc3c2c(=O)[nH]c(=O)n3C)cc1	-23%	?	18µM*	-18%	?	.
[Cl][In]([Cl])[Cl]	.	.	18µM*	3%[60.1 µM]	.	?
COc1ccc(CNCCc2c(C)[nH]c3ccc(OC)cc23)c(F)c1	.	.	.	.	.	1.6µM*
O=C1CO[C@H]2CN(Cc3ccccc3)C[C@H]2N1Cc1cccnc1	.	.	.	.	.	-14%[176 µM]
CC1(C)C[C@H]2C=C(C=O)[C@]3(C=O)C[C@]3(C)[C@H]2C1	20µM*	-19	45µM*	?	-10%	-18%
CN1CCN(c2ccc([N+](=O)[O-])c3no[n+]([O-])c23)CC1	-24%	-11	18µM*	-15%	89µM*	?
Oc1cccc2cccnc12	75%	.	26%	-2%[60.1 µM]	.	9.3µM*!
CCn1cc(C(=O)Nc2cccc3ncccc23)c2ccccc21	.	.	.	.	.	40%
Cc1[nH]c2ccc(OCc3ccccc3)cc2c1CCN	9%	-1	15%	8%	-24%	-25%
O=C(NCc1ccc(F)cc1)[C@H]1CN2CCC1C[C@@H]2Cn1cc(-c2ccccn2)nn1 (stereo partly drawn)	.	.	.	.	.	9%[176 µM]
N#CC1=C(N)Oc2n[nH]c(-c3cccs3)c2C1c1ccco1 (stereo not drawn)	-2%	-26	13µM*	-16%	?	?
Cc1ccccc1C(=O)N1CCC2(CC1)c1nccn1-c1ccccc1CN2CC(C)C	.	.	.	.	.	-1%
